Data from PubChem BioAssay (Tox21).
Values joined by “and” are separate entries in the source; they are usually repeats but may differ in a detail not shown here. Equal entries are not always repeated. More than one record can exist for a structure, and the calls need not agree. Active and inactive are the calls of the source. Unless noted, calls come from the whole dose curve; as a rule, active = well fitted curve in the direction sought with a large enough effect in the repeat runs; inconclusive = weak or mixed curves; inactive = no such curve, though single readings can be large; an effect the other way counts as inactive or inconclusive.

Columns and labels:
[1] = qHTS assay to identify small molecule antagonists of the thyroid receptor (TR) signaling pathway (AID 743065); note: potency is the fitted concentration of half-maximal effect; nearly all actives have a fitted effect of over 55% in size
Procedure, shortened: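 GH3.TRE-Luc rat pituitary cells carrying two TR response elements driving luciferase were plated for 4 h, given compound plus 1 nM T3 (final), and incubated 23.5 h at 37 C. ONE-Glo luminescence measured reporter inhibition; CellTiter-Fluor fluorescence tracked cytotoxicity.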

[2] = qHTS assay to identify small molecule antagonists of the estrogen receptor alpha (ER-alpha) signaling pathway - cell viability counter screen (AID 743074; calls by dose curve; note: nearly all actives have a fitted effect of over 45% in size)
[3] = target: Estrogen receptor (Homo sapiens) (UniProt P03372); test: qHTS assay to identify small molecule agonists of the estrogen receptor alpha (ER-alpha) signaling pathway (AID 743075; calls by dose curve; note: potency is the fitted concentration of half-maximal effect)
Chain of Estrogen receptor (Homo sapiens) (P03372 whole entry, looked up): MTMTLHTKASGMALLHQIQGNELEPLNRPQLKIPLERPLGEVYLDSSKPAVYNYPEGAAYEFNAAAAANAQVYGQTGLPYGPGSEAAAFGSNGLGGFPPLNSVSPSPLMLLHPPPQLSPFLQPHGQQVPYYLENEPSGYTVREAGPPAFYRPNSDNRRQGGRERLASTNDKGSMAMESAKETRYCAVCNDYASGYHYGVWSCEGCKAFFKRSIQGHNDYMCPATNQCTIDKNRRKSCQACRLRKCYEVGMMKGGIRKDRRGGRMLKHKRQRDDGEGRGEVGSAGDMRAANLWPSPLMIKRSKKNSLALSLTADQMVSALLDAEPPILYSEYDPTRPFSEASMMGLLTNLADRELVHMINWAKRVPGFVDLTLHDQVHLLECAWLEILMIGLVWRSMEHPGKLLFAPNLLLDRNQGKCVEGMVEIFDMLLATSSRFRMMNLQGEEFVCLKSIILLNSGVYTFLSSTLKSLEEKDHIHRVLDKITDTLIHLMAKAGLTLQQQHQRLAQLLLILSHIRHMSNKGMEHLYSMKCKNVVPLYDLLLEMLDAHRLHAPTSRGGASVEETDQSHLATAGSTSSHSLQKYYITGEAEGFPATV

[4] = target: Estrogen receptor (Homo sapiens) (UniProt P03372); test: qHTS assay to identify small molecule agonists of the estrogen receptor alpha (ER-alpha) signaling pathway using the BG1 cell line (AID 743079); note: nearly all actives have a fitted effect of over 20% in size; note: potency is the fitted concentration of half-maximal effect
[5] = qHTS assay to identify small molecule antagonists of the estrogen receptor alpha (ER-alpha) signaling pathway using the BG1 cell line (AID 743080; calls by dose curve; note: nearly all actives have a fitted effect of over 25% in size; note: potency is the fitted concentration of half-maximal effect)
Procedure, shortened: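 Antagonist mode: compounds in DMSO were pinned onto BG1-Luc-4E2 cells alongside 17beta-estradiol agonist, incubated 21.5 h, and ERE-driven luciferase measured with ONE-Glo. Cytotoxicity was multiplexed using CellTiter-Fluor fluorescence.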

[6] = qHTS assay to identify small molecule antagonists of the estrogen receptor alpha (ER-alpha) signaling pathway using the BG1 cell line - cell viability counter screen (AID 743081);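 note: compound given together with 17beta-estradiol as the ER stimulus; series mostly up to about 70 µM; nearly all actives have a fitted effect of over 45% in size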
[7] = target: Peroxisome proliferator-activated receptor gamma (Homo sapiens) (UniProt P37231); test: qHTS assay to identify small molecule antagonists of the peroxisome proliferator-activated receptor gamma (PPARg) signaling pathway (AID 743191; calls by dose curve; note: series mostly up to about 63 µM; nearly all actives have a fitted effect of over 30% in size)
Chain of Peroxisome proliferator-activated receptor gamma (Homo sapiens) (P37231 whole entry, looked up): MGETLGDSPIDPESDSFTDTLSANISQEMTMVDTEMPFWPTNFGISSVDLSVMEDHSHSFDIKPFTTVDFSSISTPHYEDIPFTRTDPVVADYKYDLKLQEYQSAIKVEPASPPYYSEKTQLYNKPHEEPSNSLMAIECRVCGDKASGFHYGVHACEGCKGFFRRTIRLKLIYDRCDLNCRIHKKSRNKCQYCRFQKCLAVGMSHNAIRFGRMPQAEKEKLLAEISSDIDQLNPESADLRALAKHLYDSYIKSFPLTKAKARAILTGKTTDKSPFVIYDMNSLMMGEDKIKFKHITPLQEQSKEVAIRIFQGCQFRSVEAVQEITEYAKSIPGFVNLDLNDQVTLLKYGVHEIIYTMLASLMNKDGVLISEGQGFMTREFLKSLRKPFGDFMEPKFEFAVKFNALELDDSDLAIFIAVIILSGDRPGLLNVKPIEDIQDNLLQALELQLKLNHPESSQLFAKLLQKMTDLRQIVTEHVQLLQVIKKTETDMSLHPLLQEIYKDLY
Procedure, shortened: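 GeneBLAzer PPARg UAS-bla HEK293H cells carrying a UAS-driven beta-lactamase reporter were plated at 3000 cells/well, preincubated 5 h at 37C, then given compound for 17 h at 37C; LiveBLAzer B/G FRET substrate was read after 1 h at room temperature.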

[8] = qHTS assay to identify small molecule antagonists of the peroxisome proliferator-activated receptor gamma (PPARg) signaling pathway - cell viability counter screen (AID 743194); note: nearly all actives have a fitted effect of over 55% in size; note: potency is the fitted concentration of half-maximal effect
Procedure, shortened: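 PPARg-UAS-bla HEK293H cells were plated, rested 5 h at 37 C, then treated with compounds plus rosiglitazone (50 nM final) for 17 h at 37 C; viability was then read by CellTiter-Glo luminescence after 30 min at room temperature.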

[9] = qHTS assay for small molecule agonists of the antioxidant response element (ARE) signaling pathway - cell viability counter screen (AID 743203; calls by dose curve; note: nearly all actives have a fitted effect of over 55% in size)
Procedure, shortened: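 HepG2 cells carrying ARE-driven beta-lactamase; 2,000 cells/well; 5 hrs plating; compound pinned from DMSO; 16 hrs 37C/5% CO2; CellTiter-Glo added; 30 min RT; luminescence.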

[10] = qHTS assay for small molecule activators of the heat shock response signaling pathway - cell viability counter screen (AID 743209); note: nearly all actives have a fitted effect of over 50% in size
Procedure, shortened: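 Luminescence from CellTiter-Glo, added after the beta-lactamase FRET read, gave the viability signal. Cells were HSE-bla HeLa treated with DMSO-dissolved compounds for 5 h at 37 C following overnight plating.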

[11] = qHTS assay for small molecule activators of the heat shock response signaling pathway (AID 743210; active = well fitted activation curve with a large enough effect in the signal ratio in the repeat runs, with a control signal flat, not every such curve was filed as active; inconclusive = weak or mixed curves; the % refers to the signal ratio; note: series mostly up to about 63 µM)
Procedure, shortened: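 HSE-bla HeLa cells (beta-lactamase reporter under heat shock response elements) were exposed to compounds for 5 h at 37 C, then loaded with LiveBLAzer B/G FRET substrate for 2.5 h at room temperature before fluorescence reading.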

[12] = qHTS assay to identify small molecule agonists of the peroxisome proliferator-activated receptor delta (PPARd) signaling pathway - cell viability counter screen (AID 743211); note: nearly all actives have a fitted effect of over 55% in size; note: potency is the fitted concentration of half-maximal effect
Procedure, shortened: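 PPARd-bla HEK293H cells (UAS-beta-lactamase reporter) were treated with compounds for 17 h at 37 C. Viability was then read in the same wells by CellTiter-Glo luminescence after 30 min at room temperature.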

Aromatase (Homo sapiens) = Aromatase (Homo sapiens) (UniProt P11511); test: qHTS assay to identify aromatase inhibitors (AID 743083); note: nearly all actives have a fitted effect of over 55% in size; note: potency is the fitted concentration of half-maximal effect
Chain of Aromatase (Homo sapiens) (P11511 whole entry, looked up): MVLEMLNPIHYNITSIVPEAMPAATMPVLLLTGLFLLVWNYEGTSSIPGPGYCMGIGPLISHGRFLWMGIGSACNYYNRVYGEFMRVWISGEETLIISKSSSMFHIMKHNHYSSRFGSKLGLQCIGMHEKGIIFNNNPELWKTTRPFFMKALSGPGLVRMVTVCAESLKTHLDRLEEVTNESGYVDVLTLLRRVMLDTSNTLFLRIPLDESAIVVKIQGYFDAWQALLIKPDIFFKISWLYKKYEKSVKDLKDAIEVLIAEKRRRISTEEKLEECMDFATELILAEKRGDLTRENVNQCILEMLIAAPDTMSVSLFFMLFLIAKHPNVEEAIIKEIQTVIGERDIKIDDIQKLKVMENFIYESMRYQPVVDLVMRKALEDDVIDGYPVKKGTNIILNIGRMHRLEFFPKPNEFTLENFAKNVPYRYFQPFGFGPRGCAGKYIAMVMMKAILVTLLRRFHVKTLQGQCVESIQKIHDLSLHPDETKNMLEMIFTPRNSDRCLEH

[13] = qHTS assay to identify aromatase inhibitors - cell viability counter screen (AID 743084)
[14] = target: Aryl hydrocarbon receptor (Homo sapiens) (UniProt P35869); test: qHTS assay to identify small molecule that activate the aryl hydrocarbon receptor (AhR) signaling pathway (AID 743085); note: nearly all actives have a fitted effect of over 15% in size; note: potency is the fitted concentration of half-maximal effect;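 for activation: HG2L7.5c1 human HepG2 liver cells with stably integrated DRE-driven firefly reporter; series mostly up to about 70 µM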
Chain of Aryl hydrocarbon receptor (Homo sapiens) (P35869 whole entry, looked up): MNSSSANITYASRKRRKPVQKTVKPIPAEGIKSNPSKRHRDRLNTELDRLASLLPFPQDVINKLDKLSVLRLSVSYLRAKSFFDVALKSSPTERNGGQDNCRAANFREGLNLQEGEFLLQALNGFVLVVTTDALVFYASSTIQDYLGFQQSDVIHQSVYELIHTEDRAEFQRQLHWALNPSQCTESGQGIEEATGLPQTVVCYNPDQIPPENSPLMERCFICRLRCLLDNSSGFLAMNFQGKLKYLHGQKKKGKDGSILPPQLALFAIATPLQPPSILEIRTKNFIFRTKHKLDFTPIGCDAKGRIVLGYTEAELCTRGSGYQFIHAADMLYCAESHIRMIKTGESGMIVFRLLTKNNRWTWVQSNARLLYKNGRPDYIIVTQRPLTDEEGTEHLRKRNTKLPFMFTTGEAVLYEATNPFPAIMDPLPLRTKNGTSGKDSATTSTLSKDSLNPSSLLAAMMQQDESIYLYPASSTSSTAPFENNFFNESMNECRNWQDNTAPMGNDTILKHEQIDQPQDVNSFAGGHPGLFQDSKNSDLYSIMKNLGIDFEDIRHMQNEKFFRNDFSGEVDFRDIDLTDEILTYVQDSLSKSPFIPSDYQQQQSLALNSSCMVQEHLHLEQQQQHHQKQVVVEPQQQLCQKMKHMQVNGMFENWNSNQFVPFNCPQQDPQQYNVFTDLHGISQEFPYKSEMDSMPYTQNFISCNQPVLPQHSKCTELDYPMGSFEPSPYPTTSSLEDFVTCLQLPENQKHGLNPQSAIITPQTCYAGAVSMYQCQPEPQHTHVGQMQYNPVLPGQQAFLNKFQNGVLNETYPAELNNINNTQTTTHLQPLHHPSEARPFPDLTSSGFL
Procedure, shortened: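 HepG2 cells (HG2L7.5c1) stably carrying a firefly luciferase reporter driven by 20 dioxin responsive elements were exposed to compound for 24 h at 37C after a 5 h settling period; luminescence rise (ONE-Glo) indicated activation.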

[15] = qHTS assay to identify small molecule that activate the aryl hydrocarbon receptor (AhR) signaling pathway - cell viability counter screen (AID 743086); note: nearly all actives have a fitted effect of over 45% in size; note: potency is the fitted concentration of half-maximal effect
Procedure, shortened: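 HepG2-AhR-luc (HG2L7.5c1) cells, 4000/well, were preincubated 5 h at 37C, exposed to compound in qHTS format for 24 hr at 37C, then given CellTiter-Fluor for 30 min; viability was read as fluorescence in the reporter wells.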

[16] = target: Peroxisome proliferator-activated receptor gamma (Homo sapiens) (UniProt P37231); test: qHTS assay to identify small molecule agonists of the peroxisome proliferator-activated receptor gamma (PPARg) signaling pathway (AID 743094; active = well fitted activation curve with a large enough effect in the signal ratio in the repeat runs, not every such curve was filed as active; inconclusive = weak or mixed curves, or effect the other way; inactive = no such curve, though single readings can be large or run the other way; the % refers to the signal ratio)
Procedure, shortened: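 Beta-lactamase FRET fluorescence was the read-out after a 1 h room-temperature substrate step, following 17 h compound treatment at 37C of HEK293H cells expressing a UAS-driven bla reporter responsive to PPARg.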

[17] = qHTS assay for small molecule agonists of the antioxidant response element (ARE) signaling pathway (AID 743202; active = well fitted activation curve with a large enough effect in the signal ratio in the repeat runs, not every such curve was filed as active; inconclusive = weak or mixed curves, or effect the other way; inactive = no such curve, though single readings can be large or run the other way; the % refers to the signal ratio; note: potency is the fitted concentration of half-maximal effect)
Procedure, shortened: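 Read-out: LiveBLAzer B/G FRET substrate fluorescence after 2 h at room temperature, following 16 h compound treatment at 37 C of HepG2 cells carrying an ARE-driven beta-lactamase reporter.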

[18] = target: Estrogen receptor (Homo sapiens) (UniProt P03372); test: qHTS assay to identify small molecule antagonists of the estrogen receptor alpha (ER-alpha) signaling pathway (AID 743069; active = well fitted curve in the direction sought with a large enough effect in the signal ratio in the repeat runs, not every such curve was filed as active; inconclusive = weak or mixed curves, or effect the other way; inactive = no such curve, though single readings can be large or run the other way; the % refers to the signal ratio; note: potency is the fitted concentration of half-maximal effect)
Procedure, shortened: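 HEK293 cells stably carrying an ER-alpha-UAS-bla beta-lactamase reporter were pre-cultured overnight in 2% charcoal-stripped FBS medium. Test compounds in DMSO were added together with 17beta-estradiol for 18 hr at 37C. Read-out was fluorescence after 2 hr with LiveBLAzer B/G FRET substrate at room temperature.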

Measured: Potency

COc1cc2nc(N3CCN(C(=O)c4ccco4)CC3)nc(N)c2cc1OC
active: [1] 8.41 µM
not listed: Aromatase (Homo sapiens) | [13] | [14] | [15] | [16] | [17] | [18]
inactive: all other assays above

CC1(C)CCC[C@]2(C)[C@H]3CCO[C@]3(C)CC[C@@H]12
not listed: [1] | [3] | [4] | [5] | [7] | [11] | [18]
inactive: all other assays above

Cc1c(F)c(N2CCNC(C)C2)cc2c1c(=O)c(C(=O)O)cn2C1CC1 (centres undefined)
not listed: [1] | [7] | [16] | [17]
inactive: all other assays above

CN(C)CCN1CCN(c2cccc(Cl)c2)C1=O
inactive: [8] | [17] | [9] | [10] | [11] | [12]

CCCC(=O)OCOC(=O)C1=C(C)NC(C)=C(C(=O)OC)C1c1cccc(Cl)c1Cl (centres undefined)
inactive: [7] | [8] | [9] | [10] | [11] | [12]

COC(=O)Nc1nc2ccc(C(=O)c3ccccc3)cc2[nH]1
active: [14] 4.52 µM
inactive: [18] | [4] | [5] | [6] | Aromatase (Homo sapiens) | [13] | [15] | [8] | [10] | [12]

Nc1nc(-c2ccccc2)cs1
active: [14] 24.3 µM
inactive: [2] | [6] | Aromatase (Homo sapiens) | [13] | [15] | [8] | [9] | [10] | [12]

CCO[Si](OCC)(OCC)OCC
not listed: [1]
inactive: all other assays above

Nc1nc2c(ncn2COCCO)c(=O)[nH]1
not listed: [1] | [7] | [16]
inactive: all other assays above

C=CC(=O)Nc1cc2c(Nc3ccc(F)c(Cl)c3)ncnc2cc1OCCCN1CCOCC1
inactive: Aromatase (Homo sapiens) | [13] | [14] | [16] | [10]
active: [3] 23.9 µM [inconclusive] | [4] 29.8 µM | [8] 29.8 µM

CN1CCN(Cc2cc(-c3ccc4[nH]c(=O)oc4c3)co2)[C@@H](c2ccc(F)cc2)C1
active: [18] 47.1 µM [inhibitor] | [15] 52.4 µM
inactive: [2] | [3] | [14] | [8] | [9] | [10]

CC(C)(C)NSc1nc2ccccc2s1
active: [14] 27.8 µM | [17] 27.8 µM
not listed: [1] | [10] | [11] | Aromatase (Homo sapiens) | [16]
inactive: all other assays above

CCCC(=O)OCCc1ccccc1
not listed: [1] | [3] | [4] | [5] | [7] | [9] | [17] | [18]
inactive: all other assays above

C#C[C@]1(OC(C)=O)CC[C@H]2[C@@H]3CCC4=C[C@@H](OC(C)=O)CC[C@@H]4[C@H]3CC[C@@]21C
active: [3] 0.0085 µM [inconclusive] | [4] 0.7 nM and 4.7 nM | [5] 33.5 µM | [17] 26.6 µM
not listed: [1] | [7] | [9] | [12] | [16] | [18]
inactive: all other assays above

Cc1c2ccccc2c(C)c2c1ccc1ccccc12
active: [4] 30.3 µM | [5] 67.9 nM and 486 nM | [14] 8.55 µM and 21.7 µM | [15] 60.5 µM and 48.6 µM | [8] 49 µM | [12] 48.5 µM and 38.9 µM
inactive and 27.3 µM (active): Aromatase (Homo sapiens)
inactive: [6] | [13]

C#Cc1ccc(-c2ccccc2F)cc1
inactive: [7] | [8] | [17] | [9] | [10] | [12]

O=C(O)Cc1ccc2c(c1)C(=O)c1ccccc1CO2
inactive: [8] | [9] | [10] | [11] | [12]

CCO[C@@H]1O[C@H](C(COCc2ccccc2)OCc2ccccc2)[C@H](OCc2ccccc2)[C@H]1O (some centres undefined)
inactive: [2] | [6] | Aromatase (Homo sapiens) | [13] | [14] | [15] | [16] | [8] | [10]
